Reference: PubChem BioAssay (Tox21)
“And” between values parts separate entries of the source, which are not always exact repeats. Equal entries are not always repeated. A number with no mark means an inactive call. Inconclusive results are not listed. Entries that show only a call come without a potency. The source made the active and inactive calls. Unless noted, calls come from the whole dose curve.

Experiments:
[1] = Nuclear factor erythroid 2-related factor 2/antioxidant responsive element (Nrf2/ARE) small molecule agonists: qHTS cell viability counter screen in human keratinocytes (AID 1919968; active = well fitted curve in the direction sought with a large enough effect in the repeat runs; an effect the other way counts as inactive or inconclusive; note: nearly all actives have a fitted effect of over 55% in size; note: potency is the fitted concentration of half-maximal effect)
Summary of the method: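 After a 5 h attachment period, ARE-reporter keratinocytes were dosed with compounds in DMSO and then cultured 23 h at 37 C. Cell viability came from CellTiter-Fluor signal read after a further 1 h.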

[2] = Nuclear factor erythroid 2-related factor 2/antioxidant responsive element (Nrf2/ARE) small molecule agonists: luciferase reporter gene qHTS assay in human keratinocytes (AID 1919969); note: nearly all actives have a fitted effect of over 35% in size; note: potency is the fitted concentration of half-maximal effect
[3] = target: Gonadotropin-releasing hormone receptor (Homo sapiens) (UniProt P30968); assay: Human gonadotropin-releasing hormone receptor (GnRHR) small molecule agonists, calcium flux assay in GnRHR-HEK293 cells (AID 1920063); note: nearly all actives have a fitted effect of over 35% in size
Summary of the method: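 We seeded human GnRHR-expressing HEK293 cells for 18 hours, loaded them with calcium dye for an hour at 37 C, added test compounds, and recorded fluorescence intensity kinetically for three minutes.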

[4] = target: KiSS-1 receptor (Homo sapiens) (UniProt Q969F8); assay: Human kisspeptin (KISS1R) small molecule agonists, calcium flux assay in KISS1R-HEK293 cells (AID 1920064; active = well fitted curve in the direction sought with a large enough effect in the repeat runs; an effect the other way counts as inactive or inconclusive)
Summary of the method: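 Kinetic calcium assay, 1 s sampling over 3 min at Ex/Em 480/540, in HEK293 cells engineered with human KISS1R; compounds delivered in DMSO after 1 h dye loading.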

[5] = G protein-coupled receptor (GPCR) small molecule agonists, calcium flux assay: HEK293 wild type cell line counter screen (AID 1920065)
Summary of the method: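 Calcium-sensitive dye, loaded 1 h at 37 C into cells cultured 18 h, reports compound-evoked calcium release as fluorescence (Ex/Em 480/540), measured over 3 min. Agonist mode; 15-point titrations, triplicate.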

[6] = p53 small molecule agonists, cell-based qHTS assay with human liver microsomes (AID 1963577);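 note: p53 response element beta-lactamase reporter cells with liver microsomes plus NADPH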
Summary of the method: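 Compounds act here after metabolic activation: human liver microsomes and NADPH, both at 0.5 mg/mL final, were co-added to p53RE-bla cells. Incubation ran 16 h at 37 C, followed by LiveBLAzer detection.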

[7] = p53 small molecule agonists, cell-based qHTS assay with rat liver microsomes (AID 1963578)
Summary of the method: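 Read-out is beta-lactamase reporter fluorescence (LiveBLAzer, 2 h, room temperature, dark) in p53RE-bla cells treated 16 h at 37 C with compound, rat liver microsomes and NADPH, both 0.5 mg/mL final.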

[8] = p53 small molecule agonists, cell-based qHTS assay: qHTS cell viability counter screen (AID 1963581); note: nearly all actives have a fitted effect of over 45% in size; note: potency is the fitted concentration of half-maximal effect
Summary of the method: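 Following 5 h attachment, HCT-116 p53RE-bla cells took up compound for 16 h at 37 C; the reporter was read with B/G FRET substrate (2 h RT), and viability then via CellTiter-Glo ATP luminescence.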

[9] = p53 small molecule agonists, cell-based qHTS assay (AID 1963582; active = well fitted activation curve with a large enough effect in the signal ratio in the repeat runs, not every such curve was filed as active; the % refers to the signal ratio)
Summary of the method: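 In this cell-based concentration-response screen, a p53 response element drives beta-lactamase; cells received DMSO-borne compounds after 5 h culture and were incubated a further 16 h before FRET substrate development.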

[10] = target: 5-hydroxytryptamine receptor 2A (Homo sapiens) (UniProt P28223); assay: 5-hydroxytryptamine receptor 2A (HTR2A) small molecule antagonists, cell-based qHTS assay (AID 1963586); note: nearly all actives have a fitted effect of over 45% in size
Summary of the method: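 Antagonist-mode intracellular calcium assay: DOI (4 nM) added after 5 min compound pre-incubation at room temperature to dye-loaded HTR2A-CHO cells. Fluorescence followed for 3 min, sampled every second.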

[11] = target: Muscarinic acetylcholine receptor M1 (Homo sapiens) (UniProt P11229); assay: Cholinergic receptor muscarinic 1 (CHRM1) small molecule antagonists, cell-based qHTS assay (AID 1963588); note: nearly all actives have a fitted effect of over 40% in size; note: potency is the fitted concentration of half-maximal effect
Summary of the method: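 CHRM1-CHO calcium-flux assay, antagonist mode. Cells were seeded 18 h, dye-loaded 1 h at 37 C and given compound for 5 min at RT, then acetylcholine was added at 50nM. FDSS fluorescence was read 3 min; 15 concentrations, three runs.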

[12] = cAMP Responsive Elements (CRE) small molecule agonists, cell-based qHTS assay (AID 1963590)
Summary of the method: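 A CRE-responsive beta-lactamase reporter in HEK 293T cells was used. Treatment ran 3 h at 37 C; detection used LiveBLAzer B/G FRET substrate for 2 h at room temperature.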

[13] = cAMP Responsive Elements (CRE) small molecule antagonists, cell-based qHTS assay (AID 1963591; active = well fitted inhibition curve with a large enough effect in the signal ratio in the repeat runs, not every such curve was filed as active; the % refers to the signal ratio)
Summary of the method: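 HEK293T cells carrying a CRE-driven beta-lactamase reporter receive compound and NKH477 (0.25 uM final) for 3 h. Fluorescence from LiveBLAzer B/G FRET substrate is read after 2 h at room temperature.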

[14] = target: Beta-2 adrenergic receptor (Homo sapiens) (UniProt P07550); assay: Adrenergic beta2 receptor (ADRB2) small molecule antagonists, cell-based qHTS assay (AID 1963592); note: series mostly up to about 92 µM; nearly all actives have a fitted effect of over 50% in size
Summary of the method: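 Cells (CHO, stable ADRB2 overexpression) incubated 18-20hr at 37C; compounds added from DMSO; agonist mix (1nM isoproterenol, 100uM IBMX, 25uM Ro-20-1724) added; 0.5hr RT; d2-cAMP and anti-cAMP-cryptate added; 1hr RT; 665/615 nm read.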

[15] = target: Beta-2 adrenergic receptor (Homo sapiens) (UniProt P07550); assay: Adrenergic beta2 receptor (ADRB2) small molecule agonists, cell-based qHTS assay (AID 1963593);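 note: CHO cells stably overexpressing human ADRB2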
Summary of the method: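 CHO cells stably over-expressing ADRB2 were plated overnight at 37C, then dosed with compounds plus a stimulation mix containing 100uM IBMX and 25uM Ro-20-1724 for 0.5hr at room temperature. cAMP was measured by HTRF competition, 1hr.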

[16] = target: D(2) dopamine receptor (Homo sapiens) (UniProt P14416); assay: Dopamine D2 receptor (DRD2) small molecule agonists, cell-based qHTS assay (AID 1963594); note: nearly all actives have a fitted effect of over 35% in size
Summary of the method: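 HEK293 cells stably expressing human DRD2, pre-treated with PDE inhibitor Ro20-1724 (0.1 mM final) and compound 10 min at room temperature, then stimulated with NKH477 (200nM […]) for 30 min. cAMP read by HTRF (665/620 nm).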

[17] = target: D(2) dopamine receptor (Homo sapiens) (UniProt P14416); assay: Dopamine D2 receptor (DRD2) small molecule antagonists, cell-based qHTS assay (AID 1963595; active = well fitted inhibition curve with a large enough effect in the signal ratio in the repeat runs, with a control signal flat; the % refers to the signal ratio)
Summary of the method: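 Readout: HTRF cAMP, cAMP-d2 competing with cellular cAMP for anti-cAMP cryptate, read after 1 h. Cells: DRD2-HEK293. Conditions: 0.1 mM Ro20-1724, 12 nM quinpirole, 200 nM NKH477, 30 min RT.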

[18] = target: 5-hydroxytryptamine receptor 2A (Homo sapiens) (UniProt P28223); assay: 5-hydroxytryptamine receptor 2A (HTR2A) small molecule agonists, cell-based qHTS assay (AID 1963587); note: nearly all actives have a fitted effect of over 30% in size; note: potency is the fitted concentration of half-maximal effect
Summary of the method: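 CHO cells stably expressing human HTR2A, plated 18 h, loaded with calcium dye 1 h at 37 C. Agonist mode: compounds added and intracellular calcium fluorescence recorded kinetically for 2 min at 1 sec intervals.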

[19] = target: Muscarinic acetylcholine receptor M1 (Homo sapiens) (UniProt P11229); assay: Cholinergic receptor muscarinic 1 (CHRM1) small molecule agonists, cell-based qHTS assay (AID 1963589); note: nearly all actives have a fitted effect of over 35% in size
Summary of the method: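 Measures agonist-induced intracellular calcium rise. Stable human CHRM1 CHO line, 1 h dye load at 37 C, compounds from DMSO, kinetic fluorescence read.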

Beta-2 adrenergic receptor (Homo sapiens), sequence (P07550 whole entry, looked up): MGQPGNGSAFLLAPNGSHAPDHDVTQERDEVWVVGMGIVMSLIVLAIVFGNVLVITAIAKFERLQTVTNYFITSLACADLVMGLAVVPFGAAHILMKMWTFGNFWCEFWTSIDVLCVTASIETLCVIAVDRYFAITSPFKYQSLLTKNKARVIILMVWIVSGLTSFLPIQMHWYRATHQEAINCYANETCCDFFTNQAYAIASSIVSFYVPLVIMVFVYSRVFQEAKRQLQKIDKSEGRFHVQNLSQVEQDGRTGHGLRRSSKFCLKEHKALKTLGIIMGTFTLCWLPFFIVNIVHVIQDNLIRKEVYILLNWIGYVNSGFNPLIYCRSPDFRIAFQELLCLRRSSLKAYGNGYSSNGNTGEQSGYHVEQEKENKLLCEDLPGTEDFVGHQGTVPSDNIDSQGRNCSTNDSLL
5-hydroxytryptamine receptor 2A (Homo sapiens), sequence (P28223 whole entry, looked up): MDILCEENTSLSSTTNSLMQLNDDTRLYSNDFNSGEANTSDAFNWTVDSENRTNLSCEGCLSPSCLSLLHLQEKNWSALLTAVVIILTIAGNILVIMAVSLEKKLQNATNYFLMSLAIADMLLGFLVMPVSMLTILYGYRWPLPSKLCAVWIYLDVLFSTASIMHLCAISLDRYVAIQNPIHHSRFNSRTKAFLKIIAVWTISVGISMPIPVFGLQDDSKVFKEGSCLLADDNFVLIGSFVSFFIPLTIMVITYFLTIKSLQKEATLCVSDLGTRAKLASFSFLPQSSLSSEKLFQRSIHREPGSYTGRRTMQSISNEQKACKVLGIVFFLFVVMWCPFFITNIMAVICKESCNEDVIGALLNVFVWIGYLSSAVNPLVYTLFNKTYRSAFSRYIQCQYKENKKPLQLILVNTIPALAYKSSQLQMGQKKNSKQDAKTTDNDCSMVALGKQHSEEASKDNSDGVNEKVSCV
KiSS-1 receptor (Homo sapiens), sequence (Q969F8 whole entry, looked up): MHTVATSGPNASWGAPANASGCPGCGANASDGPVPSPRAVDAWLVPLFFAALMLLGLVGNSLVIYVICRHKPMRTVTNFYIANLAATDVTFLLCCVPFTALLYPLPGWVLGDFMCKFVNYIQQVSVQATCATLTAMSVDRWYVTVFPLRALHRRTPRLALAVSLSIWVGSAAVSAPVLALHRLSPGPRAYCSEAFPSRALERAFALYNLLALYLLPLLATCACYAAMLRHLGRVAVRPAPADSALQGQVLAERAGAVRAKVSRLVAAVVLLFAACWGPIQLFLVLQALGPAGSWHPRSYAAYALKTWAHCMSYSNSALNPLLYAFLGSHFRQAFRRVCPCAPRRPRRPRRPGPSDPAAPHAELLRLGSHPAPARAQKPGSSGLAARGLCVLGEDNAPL
Gonadotropin-releasing hormone receptor (Homo sapiens), sequence (P30968 whole entry, looked up): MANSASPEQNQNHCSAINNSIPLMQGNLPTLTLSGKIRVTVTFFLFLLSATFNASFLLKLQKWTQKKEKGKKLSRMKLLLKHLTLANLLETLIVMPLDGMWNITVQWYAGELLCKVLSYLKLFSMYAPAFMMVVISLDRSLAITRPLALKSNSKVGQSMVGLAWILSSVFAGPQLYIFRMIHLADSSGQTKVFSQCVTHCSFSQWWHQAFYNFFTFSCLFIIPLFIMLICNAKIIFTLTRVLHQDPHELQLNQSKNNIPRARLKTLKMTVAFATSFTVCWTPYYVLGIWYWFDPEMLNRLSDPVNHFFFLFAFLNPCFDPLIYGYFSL
Muscarinic acetylcholine receptor M1 (Homo sapiens), sequence (P11229 whole entry, looked up): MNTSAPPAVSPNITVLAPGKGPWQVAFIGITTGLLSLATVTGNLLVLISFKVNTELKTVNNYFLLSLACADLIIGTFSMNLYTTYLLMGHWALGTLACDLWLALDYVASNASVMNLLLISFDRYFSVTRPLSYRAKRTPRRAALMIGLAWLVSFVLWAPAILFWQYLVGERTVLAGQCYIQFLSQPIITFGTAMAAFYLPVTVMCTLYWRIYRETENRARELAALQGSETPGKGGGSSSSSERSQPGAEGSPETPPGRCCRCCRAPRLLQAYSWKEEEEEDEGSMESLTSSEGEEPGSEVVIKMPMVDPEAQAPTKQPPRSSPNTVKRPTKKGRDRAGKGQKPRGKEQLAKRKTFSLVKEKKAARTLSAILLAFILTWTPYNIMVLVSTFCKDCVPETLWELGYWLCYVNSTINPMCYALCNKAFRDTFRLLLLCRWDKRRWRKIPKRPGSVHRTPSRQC
D(2) dopamine receptor (Homo sapiens), sequence (P14416 whole entry, looked up): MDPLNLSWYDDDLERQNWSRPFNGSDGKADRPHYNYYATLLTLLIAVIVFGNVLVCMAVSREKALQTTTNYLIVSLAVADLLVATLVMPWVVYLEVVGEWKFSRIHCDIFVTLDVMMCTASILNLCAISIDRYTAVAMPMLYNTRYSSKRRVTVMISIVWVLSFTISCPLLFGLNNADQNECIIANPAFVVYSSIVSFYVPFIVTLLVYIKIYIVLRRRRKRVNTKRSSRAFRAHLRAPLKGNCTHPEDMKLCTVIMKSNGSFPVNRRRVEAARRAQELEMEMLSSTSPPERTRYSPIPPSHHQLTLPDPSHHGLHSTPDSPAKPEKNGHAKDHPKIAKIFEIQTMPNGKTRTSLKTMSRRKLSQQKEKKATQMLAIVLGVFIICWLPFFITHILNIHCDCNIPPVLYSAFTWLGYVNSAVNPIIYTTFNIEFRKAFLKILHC

Compound | Potency [1] | Potency [2] | Potency [3] | Potency [4] | Potency [5] | Potency [6] | Potency [7] | Potency [8] | Potency [9] | Potency [10] | Potency [11] | Potency [12] | Potency [13] | Potency [14] | Potency [15] | Potency [16] | Potency [17] | Potency [18] | Potency [19]
CCOC(=O)OC(=O)OCC | inactive | inactive | inactive | inactive | inactive | inactive | inactive | inactive | inactive | inactive | inactive | inactive | inactive | inactive | inactive | inactive | inactive |  | 
C=CC(=O)OCCCCCC | inactive | inactive | inactive | inactive | inactive | inactive | inactive | 363 nM (active) | inactive | inactive | inactive | inactive | inactive | inactive |  | inactive | inactive | inactive | inactive
C=C(C)C(=O)OCCC(F)(F)C(F)(F)C(F)(F)C(F)(F)C(F)(F)C(F)(F)F | inactive | inactive | inactive | inactive | inactive | inactive | inactive | inactive | inactive | inactive | inactive | inactive | inactive |  |  | inactive | inactive | inactive | inactive
COCCCOc1cc(C[C@@H](C[C@H](N)[C@@H](O)C[C@H](C(=O)NCC(C)(C)C(N)=O)C(C)C)C(C)C)ccc1OC | inactive | inactive | inactive | inactive | inactive | inactive | inactive | inactive | inactive | inactive | inactive | inactive | inactive | inactive |  | inactive | inactive | inactive | inactive
O=[N+]([O-])c1ccccc1CCO | inactive | inactive | inactive | inactive | inactive | inactive | inactive | inactive | inactive | inactive | 0.0011 µM (active) | inactive | inactive | inactive |  | inactive | inactive | inactive | inactive
CCOC(=O)c1ccccc1C | inactive | inactive | inactive | inactive | inactive | inactive | inactive | inactive | inactive | inactive | inactive | inactive | inactive | inactive |  | inactive | inactive | inactive | inactive
CC(C)(c1cc(Br)c(O)c(Br)c1)c1cc(Br)c(O)c(Br)c1 | 43.1 µM (active) and 38.5 µM (active) | inactive | inactive | inactive | inactive | inactive | inactive | 36.2 µM (active) and 40.7 µM (active) |  |  | inactive | inactive | inactive | inactive |  | inactive | inactive | 48.8 µM (active) | inactive
CO[C@@]1(NC(=O)C(C(=O)O)c2ccc(O)cc2)C(=O)N2C(C(=O)O)=C(CSc3nnnn3C)CO[C@@H]21 (stereo not given in full) | inactive | inactive | inactive | inactive | inactive | inactive | inactive | inactive | inactive | inactive | inactive |  | inactive | inactive | inactive | inactive | inactive | inactive | inactive
COC(C)(C)CCO | inactive | inactive | inactive | inactive | inactive | inactive | inactive | inactive | inactive | inactive | inactive |  | inactive | inactive | inactive | inactive |  |  | inactive
CC(=O)CC/C=C(\C)CC/C=C(\C)CC/C=C(\C)CCC=C(C)C | inactive | 26.6 µM (active) | inactive | inactive | inactive | inactive | inactive | inactive | inactive | inactive | inactive | inactive | inactive | inactive |  | inactive | inactive | inactive | inactive
CO[C@@]1(NC(=O)CSC[C@@H](N)C(=O)O)C(=O)N2C(C(=O)O)=C(CSc3nnnn3C)CS[C@@H]21 | inactive | inactive | inactive | inactive | inactive | inactive | inactive | inactive | inactive | inactive | inactive | inactive | inactive | inactive |  | inactive | inactive | inactive | inactive
COc1cc(S(N)(=O)=O)cc(C(=O)O)c1OC | inactive | inactive | inactive | inactive | inactive | inactive | inactive | inactive | inactive | inactive | inactive | inactive | inactive | inactive |  | inactive |  | inactive | inactive
CC/C=C\CCOC(=O)CCCCC | inactive | inactive | inactive | inactive | inactive | inactive | inactive | inactive | inactive | inactive | inactive | inactive | inactive | inactive |  | inactive | inactive | inactive | inactive
Cc1onc(-c2ccccc2)c1C(=O)Cl | inactive | inactive | inactive | inactive | inactive | inactive | inactive | inactive | inactive |  | inactive | inactive | inactive | inactive | inactive |  | inactive | inactive | inactive
Cc1ccc(C(C)(C)C)cc1 | inactive | inactive | inactive | inactive | inactive | inactive | inactive | inactive |  | inactive | inactive |  | inactive | inactive |  | inactive | inactive | inactive | inactive
